Measured values as given in PubChem BioAssay (NCI).
This is part of a sample that, as a whole, favours compounds with a hit. Of some 83,000 tested, about 20% had one in any assay.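 Each cell line was grown in a 96-well plate and treated with one concentration of compound for 48 hours. Values below 10 were considered active.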 The source made the active and inactive calls.

Assays:
Assay in all cases: NCI-60 one-dose screen, 48 h (100 = growth as untreated, 0 = no growth, -100 = all killed)
Settings in all cases: 10 µM unless noted
NCI-H23 lung = system: NCI-H23 lung
NCI-H322M lung = system: NCI-H322M lung
HOP-62 NSCLC = system: HOP-62 NSCLC
NCI-H460 lung = system: NCI-H460 lung
HOP-92 NSCLC = system: HOP-92 NSCLC
NCI-H522 lung = system: NCI-H522 lung
A549/ATCC NSCLC = system: A549/ATCC NSCLC
786-0 renal = system: 786-0 renal
COLO 205 colon = system: COLO 205 colon
NCI-H226 lung = system: NCI-H226 lung

Measured: growth

CC(C)(C)n1cc(-c2ccnc(NCCCNS(=O)(=O)c3ccc(C(F)(F)F)cc3)c2)c(-c2cccc(F)c2)n1
inactive: NCI-H23 lung 82% | NCI-H322M lung 103% | HOP-62 NSCLC 92.7% | NCI-H460 lung 76.7% | HOP-92 NSCLC 90.1% | NCI-H522 lung 73.7% | A549/ATCC NSCLC 64.1% | 786-0 renal 88.3% | COLO 205 colon 76.9%

Cc1ccc(/C=C/C(=O)c2cccc(OCCCOc3cccc(C(=O)/C=C/c4ccc(C)cc4)c3)c2)cc1
inactive: NCI-H23 lung 69.5% | NCI-H322M lung 85.1% | HOP-62 NSCLC 102% | NCI-H460 lung 75.9% | HOP-92 NSCLC 92.5% | NCI-H522 lung 76.2% | A549/ATCC NSCLC 81.2% | 786-0 renal 57.9% | COLO 205 colon 90.9%

O=C(CSc1nc(-c2ccccc2)cc(=O)[nH]1)Nc1nc(-c2ccccc2)cs1
inactive: NCI-H23 lung 84.3% | NCI-H322M lung 93.4% | HOP-62 NSCLC 109% | NCI-H460 lung 106% | HOP-92 NSCLC 72.5% | NCI-H522 lung 74.4% | A549/ATCC NSCLC 95.3% | 786-0 renal 103% | COLO 205 colon 115%

CN(CCCNC(=O)Cc1ccc2ccc3cccc4ccc1c2c34)CCCNc1cc(-c2ccc3ccccc3c2)nc2ccccc12
active: NCI-H23 lung -82.1% | NCI-H322M lung -83.2% | HOP-62 NSCLC -85.9% | NCI-H460 lung -73.9% | HOP-92 NSCLC -88.8% | NCI-H522 lung -42.9% | A549/ATCC NSCLC 1.17% | 786-0 renal -80.2% | COLO 205 colon -77.3%

COc1ccc(-c2nn(-c3ccccc3)cc2/C=C/C(=O)NNC(=O)Nc2ccc(C)cc2)cc1
inactive: NCI-H23 lung 102% | NCI-H322M lung 99.6% | HOP-62 NSCLC 102% | NCI-H460 lung 102% | HOP-92 NSCLC 102% | NCI-H522 lung 89.4% | A549/ATCC NSCLC 94.8% | 786-0 renal 101% | COLO 205 colon 103%

CCCn1cnc2c(c1=N)C(c1ccc(F)cc1)c1sc3c(F)cccc3c1O2 (stereo not given)
active: NCI-H522 lung 4.15%
inactive: NCI-H23 lung 70.1% | NCI-H322M lung 78.1% | HOP-62 NSCLC 52.4% | NCI-H460 lung 18.7% | A549/ATCC NSCLC 48.1% | 786-0 renal 40.9% | COLO 205 colon 86.4%

CC(=O)/C(=C/c1ccc([N+](=O)[O-])cc1)C(=O)c1ccccc1
inactive: NCI-H23 lung 88.1% | NCI-H322M lung 100% | HOP-62 NSCLC 79.8% | NCI-H460 lung 107% | HOP-92 NSCLC 70.1% | NCI-H522 lung 52% | A549/ATCC NSCLC 83.6% | 786-0 renal 92.5%

NS(=O)(=O)c1ccc(NC(=O)/C(=C\c2ccc(Cl)cc2Cl)NC(=O)c2ccccc2)cc1
inactive: NCI-H23 lung 107% | NCI-H322M lung 102% | HOP-62 NSCLC 95.7% | NCI-H460 lung 105% | HOP-92 NSCLC 87% | NCI-H522 lung 80.3% | A549/ATCC NSCLC 105% | 786-0 renal 104%

C=CCC(CCCC)(C(=O)OCC)C(=O)OCC
inactive: NCI-H23 lung 98.8% | NCI-H322M lung 109% | HOP-62 NSCLC 111% | NCI-H460 lung 117% | HOP-92 NSCLC 96.2% | NCI-H522 lung 94% | A549/ATCC NSCLC 103% | 786-0 renal 94.9%

C=C1C(=O)O[C@H]2[C@H]1CC/C(COC(=O)c1ccc(C(=O)O)s1)=C\CC[C@@]1(C)O[C@@H]21
inactive: NCI-H23 lung 57.4% | NCI-H226 lung 41.9% | NCI-H322M lung 68.2% | NCI-H460 lung 30.6% | A549/ATCC NSCLC 80.3% | 786-0 renal 41.6%
active: NCI-H522 lung -79.8% | COLO 205 colon -0.755%

O=C1C(Nc2ccccn2)=C(I)C(=O)c2ncccc21
active: NCI-H322M lung -31.2% | HOP-62 NSCLC -72.5% | NCI-H460 lung -61.4% | HOP-92 NSCLC -2.25% | NCI-H522 lung -63.1% | A549/ATCC NSCLC -48.8% | 786-0 renal -22.9%
inactive: NCI-H226 lung 33% | COLO 205 colon 49.2%

COc1ccc(/C=C/C(c2cc(OC)c(OC)c(OC)c2)n2ccnc2)cc1O (stereo not given)
inactive: NCI-H226 lung 88.4% | NCI-H322M lung 45.8% | HOP-62 NSCLC 47.2% | NCI-H460 lung 16.5% | HOP-92 NSCLC 30.5% | NCI-H522 lung 24.6% | A549/ATCC NSCLC 29.1% | 786-0 renal 34% | COLO 205 colon 89.8%

CCOC(=O)c1c(C)c2c(n1Cc1ccccc1)CSCC2=O
active: NCI-H226 lung -5.37% [100 µM] | HOP-62 NSCLC -25.9% [100 µM] | NCI-H460 lung -21.1% [100 µM] | HOP-92 NSCLC -19.4% [100 µM] | 786-0 renal -11.2% [100 µM] | COLO 205 colon -53.3% [100 µM]
inactive: NCI-H322M lung 36.4% [100 µM] | NCI-H522 lung 16.5% [100 µM] | A549/ATCC NSCLC 20.2% [100 µM]

CC1CCN(C(=O)CCCl)c2ccccc21 (stereo not given)
inactive: NCI-H322M lung 107% | NCI-H460 lung 101% | HOP-92 NSCLC 115% | NCI-H522 lung 84.9% | A549/ATCC NSCLC 96.6% | 786-0 renal 110% | COLO 205 colon 111%

CNC(=O)c1cc(Oc2cccc3nc(NC(=O)Nc4cc(C(F)(F)F)ccc4Cl)ccc23)ccn1
inactive: NCI-H226 lung 99.1% | NCI-H322M lung 101% | HOP-62 NSCLC 95.2% | NCI-H460 lung 101% | HOP-92 NSCLC 115% | NCI-H522 lung 94% | A549/ATCC NSCLC 90% | 786-0 renal 68.8%

CC/C=C\CCC/C=C1/C(=O)C=C[C@@H]1C/C=C\CCCC(=O)OC
inactive: NCI-H226 lung 77% | NCI-H322M lung 101% | HOP-62 NSCLC 42.3% | NCI-H460 lung 52.4% | HOP-92 NSCLC 83.4% | NCI-H522 lung 11.7% | A549/ATCC NSCLC 79% | 786-0 renal 69.3% | COLO 205 colon 49.7%

CC1(C)CC[C@]2(C(=O)N[C@H](CO)Cc3ccccc3)CC[C@]3(C)C(=CC[C@@H]4[C@@]5(C)CCCNC(C)(C)[C@@H]5CC[C@]43C)[C@@H]2C1
inactive: NCI-H226 lung 91.1% | NCI-H322M lung 95.3% | HOP-62 NSCLC 89% | NCI-H460 lung 78.3% | HOP-92 NSCLC 26.4% | NCI-H522 lung 96.8% | A549/ATCC NSCLC 89.8% | 786-0 renal 65.5% | COLO 205 colon 77.8%

C[C@H](C(=O)N(CCc1ccc(Cl)c(Cl)c1)Cc1cncs1)[C@@H]1CC[C@H](C[C@H](C)n2cc(CN3CCC(c4ccc(Cl)cc4)CC3)nn2)O1
inactive: NCI-H226 lung 85% | NCI-H322M lung 92.7% | HOP-62 NSCLC 101% | NCI-H460 lung 103% | HOP-92 NSCLC 106% | NCI-H522 lung 86.7% | A549/ATCC NSCLC 96.3% | 786-0 renal 93.2% | COLO 205 colon 97.6%

Cn1ccc(=O)nc1
inactive: NCI-H226 lung 104% | NCI-H322M lung 82.9% | HOP-62 NSCLC 102% | NCI-H460 lung 38.7% | HOP-92 NSCLC 104% | NCI-H522 lung 49% | A549/ATCC NSCLC 83.2% | 786-0 renal 109% | COLO 205 colon 102%

CCCCCCCCCCCCCCCCCCOc1ccccc1CC(=O)NCC[N+]1(C)CCCCC1
inactive: NCI-H226 lung 74.2% | NCI-H322M lung 62.7% | HOP-62 NSCLC 59% | NCI-H460 lung 41.9% | HOP-92 NSCLC 19.9% | NCI-H522 lung 32.7% | A549/ATCC NSCLC 51.2% | 786-0 renal 74.2% | COLO 205 colon 23.6%

CC1(C)CC[C@]23CC[C@]4(C)[C@H](CC[C@@H]5[C@@]6(C)C/C(=C/c7ccncc7)C(=O)C(C)(C)[C@@H]6CC[C@]54C)[C@H]2[C@H]1OC3
inactive: NCI-H226 lung 90.9% | NCI-H322M lung 90.9% | NCI-H460 lung 75.8% | HOP-92 NSCLC 72.4% | NCI-H522 lung 76.4% | A549/ATCC NSCLC 76.5% | 786-0 renal 88.5% | COLO 205 colon 68.5%

Fc1ccc(Cn2cc(CSc3nc4ccccc4o3)nn2)cc1
inactive: NCI-H226 lung 92.8% | NCI-H322M lung 91.9% | HOP-62 NSCLC 87.5% | NCI-H460 lung 110% | HOP-92 NSCLC 113% | NCI-H522 lung 83.4% | A549/ATCC NSCLC 103% | 786-0 renal 91.1% | COLO 205 colon 114%

O=C1Nc2c(C(=O)O)cccc2/C1=N/c1n[nH]c(=S)s1
inactive: NCI-H226 lung 86.2% | NCI-H322M lung 95.6% | HOP-62 NSCLC 79.7% | NCI-H460 lung 93.4% | HOP-92 NSCLC 96.1% | NCI-H522 lung 81.1% | A549/ATCC NSCLC 85.5% | 786-0 renal 91.3% | COLO 205 colon 118%

Cc1nnc(-c2ccc3c(c2)nc(/C=C/c2ccccc2)n3C2CCCCC2)o1
inactive: NCI-H226 lung 104% | NCI-H322M lung 85.9% | HOP-62 NSCLC 83% | NCI-H460 lung 82.4% | HOP-92 NSCLC 79.7% | NCI-H522 lung 68.6% | A549/ATCC NSCLC 52.5% | 786-0 renal 92.2% | COLO 205 colon 79.7%

CCN1CCN(C(=O)[C@]23CC[C@@H](C)[C@H](C)[C@@H]2C2=CC[C@@H]4[C@@]5(C)C/C(=C/c6cccnc6)C(=O)C(C)(C)[C@@H]5CC[C@@]4(C)[C@]2(C)CC3)CC1
active: NCI-H460 lung 7.51%
inactive: NCI-H322M lung 65.7% | HOP-62 NSCLC 44.5% | HOP-92 NSCLC 56.9% | NCI-H522 lung 17.7% | A549/ATCC NSCLC 32% | 786-0 renal 42.4% | COLO 205 colon 11.5%

C=CCn1c(SCC(=O)Nc2ccc(/C(C)=N/O)cc2)nnc1-c1cc(-c2ccc(S(N)(=O)=O)cc2)nc2ccccc12
inactive: NCI-H226 lung 84.1% | NCI-H322M lung 96.7% | HOP-62 NSCLC 84.3% | NCI-H460 lung 91% | HOP-92 NSCLC 72.3% | NCI-H522 lung 68.8% | A549/ATCC NSCLC 110% | 786-0 renal 85.4% | COLO 205 colon 94.2%

C=C(C)[C@@H]1CC[C@]2(C(=O)N3CCN(C)CC3)CC[C@]3(C)[C@H](CC[C@@H]4[C@@]5(C)CC[C@H](OC(=O)c6ccccc6C(=O)O)C(C)(C)[C@@H]5CC[C@]43C)[C@@H]12
inactive: NCI-H226 lung 99.4% | NCI-H322M lung 101% | HOP-62 NSCLC 98% | NCI-H460 lung 103% | HOP-92 NSCLC 102% | NCI-H522 lung 84.2% | A549/ATCC NSCLC 104% | 786-0 renal 101% | COLO 205 colon 111%

NC(N)=NS(=O)(=O)c1ccc(NC2=C(I)C(=O)c3ncccc3C2=O)cc1
inactive: NCI-H226 lung 86.7% | NCI-H322M lung 109% | HOP-62 NSCLC 111% | NCI-H460 lung 103% | HOP-92 NSCLC 115% | NCI-H522 lung 81% | A549/ATCC NSCLC 106% | 786-0 renal 110% | COLO 205 colon 112%

CC1=C(C(=O)Nc2nc(-c3ccc(Cl)cc3)cs2)[C@H](c2ccc(O)cc2)NC(=O)N1
inactive: NCI-H322M lung 88.3% | HOP-62 NSCLC 99.1% | NCI-H460 lung 104% | HOP-92 NSCLC 100% | NCI-H522 lung 90.5% | A549/ATCC NSCLC 95.1% | 786-0 renal 97.8% | COLO 205 colon 110%
